# Results taken from PubChem BioAssay (NCI).
# The panel holds about 83,000 compounds, 20% with a hit somewhere; the sample as a whole holds those more often.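 Plates (96-well) were seeded with cells, treated with compound at one concentration, and incubated for 48 hours before percent growth was determined.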 Unmarked numbers belong to inactive results. Activity calls are given as the source filed them. Rule for the calls: active = growth percent below 10; inactive = the rest.
# Legend:
# Experiment in all cases: NCI-60 one-dose screen, 48 h (100 = growth as untreated, 0 = no growth, -100 = all killed)
# NCI-H23 lung = settings: 10 µM unless noted
# NCI-H226 lung = settings: 10 µM unless noted
# NCI-H322M lung = settings: 10 µM unless noted
# NCI-H460 lung = settings: 10 µM unless noted
# HOP-92 NSCLC = settings: 10 µM unless noted
# NCI-H522 lung = settings: 10 µM unless noted
# A549/ATCC NSCLC = settings: 10 µM unless noted
# 786-0 renal = settings: 10 µM unless noted
# COLO 205 colon = settings: 10 µM unless noted
# DU-145 prostate = settings: 10 µM unless noted
# K-562 leukemia = settings: 10 µM unless noted
# MALME-3M melanoma = settings: 10 µM unless noted
# MDA-MB-231 breast = settings: 10 µM unless noted
# RXF 393 renal = settings: 10 µM unless noted
# SF-268 CNS = settings: 10 µM unless noted
# SF-295 CNS = settings: 10 µM unless noted
# SF-539 CNS = settings: 10 µM unless noted
# M14 melanoma = settings: 10 µM unless noted
# HOP-62 NSCLC = settings: 10 µM unless noted
# UACC-257 melanoma = settings: 10 µM
SMILES,growth (NCI-H23 lung),growth (NCI-H226 lung),growth (NCI-H322M lung),growth (NCI-H460 lung),growth (HOP-92 NSCLC),growth (NCI-H522 lung),growth (A549/ATCC NSCLC) [%],growth (786-0 renal),growth (COLO 205 colon),growth (DU-145 prostate),growth (K-562 leukemia),growth (MALME-3M melanoma) [%],growth (MDA-MB-231 breast),growth (RXF 393 renal),growth (SF-268 CNS),growth (SF-295 CNS),growth (SF-539 CNS),growth (M14 melanoma),growth (HOP-62 NSCLC) [%],growth (UACC-257 melanoma)
COC(=O)CCCCN=Cc1c(O)c(O)c(C(C)C)c2cc(C)c(-c3c(C)cc4c(C(C)C)c(O)c(O)c(C=NCCCCC(=O)OC)c4c3O)c(O)c12,15.6%,41.4%,25.4%,5.03% (active),-10.1% (active),-0.222% (active),21,21.7%,10.2%,24.3%,10.3%,42.5,6.38% (active),8.84% (active),24.2%,2.79% (active),24.2%,22.9%,,
Cc1ccc(S(=O)(=O)OC2COCOC2C(OS(=O)(=O)c2ccc(C)cc2)C2OCOCC2OS(=O)(=O)c2ccc(C)cc2)cc1 (stereo unspecified),109%,95.2%,96.3%,110%,104%,98.3%,,,108%,111%,100%,98.1,,114%,106%,104%,98.9%,112%,99.4,97.2%
COc1ccc(/C=C/c2nc(N3CCOCC3)c3nc(Cl)c(Cl)cc3n2)cc1OC,99.7%,102%,145%,106%,105%,83.1%,96.5,99.8%,,101%,77.7%,144,110%,109%,105%,87.9%,98.8%,103%,,111%
N#Cc1ccc(NC(=O)c2ccc3cccnc3c2O)cc1,43.7%,45.2%,27.7%,4.71% (active),71.4%,18.6%,15.1,10.2%,11.2%,29.4%,30.7%,42.1,44.4%,49.4%,21.6%,38.5%,17.1%,6.01% (active),,13.5%
COc1cc2c(cc1OCCCCn1c(-c3cc(=O)c4ccccc4o3)nc3ccccc31)N=C[C@@H]1CCCN1C2=O,101%,101%,108%,112%,66.5%,66.7%,90.5,108%,104%,118%,72.3%,109,87.7%,51.3%,107%,113%,118%,105%,,
CC/C=C\C/C=C\C[C@H]1C/C=C2/C(=O)C=C[C@H]2C/C=C\CCC(=O)O1,7.93% (active),-5.58% (active),53.1%,-5.43% (active),-10% (active),-56% (active),25.2,-6.65% (active),-32.4% (active),12.7%,1.48% (active),12.4,3.22% (active),-48% (active),12.7%,6.87% (active),13%,-3.62% (active),,
Cc1ccc(S(=O)(=O)OCC(=O)Nc2ccc(C(=O)O)c(O)c2)cc1,131%,126%,104%,103%,-60.6% (active),93.8%,101,108%,131%,100%,70.2%,106,97.2%,63.1%,97%,110%,96.1%,95.4%,,
Nc1c(C(=O)Nc2cccc(C(F)(F)F)c2)sc2nc3c(cc12)C(O)CCC3 (stereo unspecified),39.5%,56.3%,27.2%,14.5%,67.2%,19.3%,24.7,47.4%,9.16% (active),9.15% (active),14.4%,51.2,61.9%,,45.6%,27.2%,21.6%,,,44.2%
O=Nc1c(-c2c(O)[nH]c3ccc([N+](=O)[O-])cc23)[nH]c2ccc(O)cc12,3.19% (active),-4.7% (active),7.21% (active),-28.5% (active),-3.1% (active),-79.1% (active),10.6,4.21% (active),65.8%,6.72% (active),20.9%,11.7,25.4%,,6.5% (active),20.9%,-34.1% (active),11.4%,,9.29% (active)
